In article PMC4552634, “A New Set of Chemical Starting Points with Plasmodium falciparum Transmission-Blocking Potential for Antimalarial Drug Discovery” (PLoS ONE, 2015):
Read-outs that look alike come from different tables or passages of the source. In all, about 13,000 compounds went through this assay and about 3,200 (25%) showed an effect of 50% or more. Some of the results follow.

Test system: P. falciparum stage V gametocytes
Parameters: BacTiter-Glo ATP luminescence viability of purified stage V gametocytes in 384-well plates, per cent inhibition versus DMSO
Details: 48 h, 5 µM, inhibitor

Structure (SMILES) | % Inhibition [%] | % Inhibition (% Inhibition) [%]
COc1cccc(-c2cc(C(=O)NC3CCC(N4CCC(c5ccccc5C)CC4)CC3)[nH]n2)c1 (stereo not drawn) [TCMDC-133532] | 73.16 | –
Cc1c(NCCCNCc2cc(Cl)cc(Cl)c2Cl)[nH]c2ccccc2c1=O [TCMDC-139498] | -59.03 | –
Cc1ncccc1C(=O)Nc1cccc(-c2cccc(-c3nc4ccc(C(F)(F)F)cc4[nH]3)c2)c1 [TCMDC-136860] | -20.59 | –
CC1(C)N=C(N)N=C(N)N1OCCOc1ccc(Cc2ccccc2)cc1 [TCMDC-131618] | 0.9057 | –
COC(=O)c1ccc(C[C@@H](C)NC[C@H](O)c2cccc(C(F)(F)F)c2)cc1 [TCMDC-131458] | – | 35.35
CN1CCN(CCCN(Cc2csc(-c3ccc(CNCc4ccccc4)cc3)n2)C(=O)Nc2cccc(Cl)c2)CC1 [TCMDC-141794] | 15.5 | –
N#Cc1ccc(C(=O)NC2CCN(CCCCCNC(=O)/C=C/c3ccc(Cl)c(Cl)c3)CC2)cc1 [TCMDC-135837] | 78.66 | –
O=C(Nc1ccc(N2CCN(C(=O)/C=C/c3ccccc3)CC2)c(Cl)c1)c1ccc([N+](=O)[O-])o1 [TCMDC-125229] | 0.8671 | –
CCN(CC)CCN(Cc1ccc(-c2ccc(C(F)(F)F)cc2)cc1)C(=O)Cn1c(CCc2cccc(F)c2F)nc(=O)c2ccccc21 [TCMDC-140922] | 60.98 | –
COc1cc2c(cc1OCCN1CCC(N)CC1)N(C(=O)/C=C/c1ccccc1Cl)CC2 [TCMDC-140969] | 75.81 | –
Cc1ccc(-c2noc(=O)n2CC(=O)Nc2ccccc2-c2ccccc2)cc1 [TCMDC-123570] | 15.39 | –
CSc1ccc2ccccc2c1CCNCCCCNCCc1c(SC)ccc2ccccc12 [TCMDC-137763] | 109.4 | –
Cc1cccc(-c2cccc(CNc3nc(NCCc4ccc(O)cc4)nc(N4CCNCC4)n3)c2)c1 [TCMDC-133810] | 31.6 | –
CCC[C@@H]([C@@H](CC1CCC(C)CC1)C(=O)N[C@@H](CCCCNC(=O)c1ccccn1)C(=O)Nc1nccs1)N(O)C=O (stereo partly drawn) [TCMDC-138151] | 22.92 | –
CC(=O)c1c(Nc2c(C)cc(C)cc2C)oc(C)cc1=O [TCMDC-125654] | 7.725 | –
O=C(Nc1cccc(-c2nn3ccccc3c2-c2ccnc(Nc3cccc(F)c3)n2)c1)c1c(F)ccc(F)c1F [TCMDC-135844] | -56.6 | –
O=C(Nc1ccc(-n2ccc(C(F)(F)F)n2)cc1)c1cccs1 [TCMDC-125785] | 28.31 | –
CCc1cc(I)c2c(c1)C(NCCCNc1cc(=O)c3ccccc3[nH]1)CCN2 (stereo not drawn) [TCMDC-140023] | -10.14 | –
COC(=O)c1ccc(C[C@@H](C)NC[C@H](O)c2cccc(C(F)(F)F)c2)cc1 [TCMDC-131475] | – | 15.4
CCOc1ccc(C(=O)N2CCOC(CCN3CCC(c4ccccc4)CC3)(c3ccc(Cl)c(Cl)c3)C2)cc1 (stereo not drawn) [TCMDC-135344] | -65.78 | –
Cc1noc(NC(=O)c2sc3ccccc3c2O)c1C [TCMDC-124523] | 7.208 | –
COc1cc(Cc2cnc(N)nc2N)cc(OCCNC(=O)OCc2ccccc2)c1OC [TCMDC-138056] | -17.39 | –

Structure (SMILES) | % Inhibition [%] | % Inhibition (% Inhibition) [%]
Cc1csc(-c2nc(NCc3cccnc3)ncc2-c2ccsc2)n1 [TCMDC-124841] | 9.704 | –
c1ccc(-c2csc(Nc3nc4cc5c(cc4s3)OCO5)n2)nc1 [TCMDC-124550] | 41.05 | –
COc1ccc(-c2cccc(NC(=O)c3cccc(C#N)c3)c2)cc1CN1CCNCC1 [TCMDC-132620] | 19.71 | –
COc1cc2nc(NCCc3ccccc3)nc(NCc3ccc(C#N)cc3)c2cc1OC [TCMDC-135300] | 97.53 | –
N=C(N)c1ccc2[nH]c(-c3cc4cc(C(=N)N)ccc4o3)cc2c1 [TCMDC-137436] | -17.43 | –
Ic1cc(Nc2ncnc3ccsc23)ccc1OCc1ccccc1 [TCMDC-131945] | 7.84 | –
O=C(Nc1cccc(-c2cccc(-c3nc4ccc(F)cc4[nH]3)c2)c1)c1ccncc1 [TCMDC-136959] | 85.81 | –
N#Cc1ccc2c(c1)CCN(CCC1CCC(NC(=O)c3cc4cccc(Cl)c4[nH]3)CC1)CC2 (stereo not drawn) [TCMDC-139685] | -1.386 | –
N#Cc1ccc(N(CCNS(=O)(=O)c2cc(Br)c(Cl)s2)Cc2ccccc2C(F)(F)F)cc1C(F)(F)F [TCMDC-135822] | 50.22 | –
COc1ccc(-c2c3c(=O)n(C)c(=O)n(C)c3c3nnc4ccccc4n23)cc1 [TCMDC-125099] | -11.53 | –
O=C(Nc1cccc(CN2CCCN(Cc3ccc4c(c3)OCO4)CC2)c1)c1ccc2ccccc2c1 [TCMDC-141852] | -18.83 | –
Cc1cc(CN2C(=O)C(c3ccccc3)(c3ccccc3)N=C2N)c(C(F)(F)F)o1 [TCMDC-132305] | 6.087 | –
Cc1ccc(CN2CCCCC(NC(=O)c3cc4ccccc4s3)C2)cc1 (stereo not drawn) [TCMDC-141748] | -37.31 | –
O=C(NCCCCN1CCC(c2c[nH]c3ccccc23)CC1)c1sc(-c2ccc(C(F)(F)F)cc2)nc1CO [TCMDC-138780] | -12.54 | –
Cc1cc(N[C@@H](CC(C)C)C(=O)Nc2ccccc2)nc(NCC2CCCCC2)n1 [TCMDC-134921] | -51.59 | –
COc1ccc2nc(-c3ccccc3)cc(NCCCNc3cc(-c4ccccc4)nc4ccc(OC)cc34)c2c1.Cl [TCMDC-137734] | 124.9 | –
CN(C)CCNCc1ncsc1-c1ccc2c(Nc3ccc(F)cc3Cl)ccnc2c1 [TCMDC-138466] | 30.52 | –
O=C(NCC1CCC(C(=O)NCCc2ccc(Cl)c(Cl)c2)CC1)c1ccc(O)c(-c2ccc(Cl)c(Cl)c2)c1 (stereo not drawn) [TCMDC-140893] | 30.85 | –
Cc1c(C(=O)NC2CCC(CN3CCC(c4c[nH]c5ccccc45)CC3)CC2)cnn1-c1c(Cl)cc(Cl)cc1Cl (stereo not drawn) [TCMDC-140357] | 8.343 | –
Fc1ccc2nc(-c3ccc(-c4ccc(CNCC5CCCO5)cc4)s3)[nH]c2c1 (stereo not drawn) [TCMDC-133100] | -65.64 | –
COc1cccc(C(=O)Nc2ccc(S(=O)(=O)c3cc4c(cc3OC)CCN(C)CC4)cc2)c1 [TCMDC-133790] | 79.19 | –
CCN1CCN(C(=O)NC(C(=O)N(C)Cc2ccc(-c3ccc(C(F)(F)F)cc3)cc2)c2cccs2)C(=O)C1=O (stereo not drawn) [TCMDC-141576] | 23.66 | –

Structure (SMILES) | % Inhibition [%] | % Inhibition (% Inhibition) [%]
CN(C)CCOc1cc(NC(=O)Nc2ccc(-c3ccncc3)c3ccccc23)ccc1I [TCMDC-139118] | 23.38 | –
COc1ccccc1-c1cccc(-c2cccc(NC(=O)c3ccc([N+](=O)[O-])o3)c2)n1 [TCMDC-124800] | 105.3 | –
CCCc1cc(NCC)nc(Nc2ccc(C)cc2)n1 [TCMDC-134013] | -22.6 | –
COc1ccc(S(=O)(=O)NCC2CCCN(CCCCCNC(=O)/C=C/c3ccc(Cl)c(Cl)c3)C2)cc1 (stereo not drawn) [TCMDC-139595] | 95.6 | –
COc1ccc(C=CC(=O)NC2CCC(CN3CCC(c4c[nH]c5ccccc45)CC3)CC2)cc1OC (stereo not drawn) [TCMDC-139932] | 100.6 | –
COc1ccc(CCNCCCCCCNCCc2ccc(OC)c(OC)c2Cl)c(Cl)c1OC [TCMDC-131261] | 103.5 | –
COc1ccccc1C1CC(c2ccc(C)cc2)=NN1C(=O)c1ccccc1 (stereo not drawn) [TCMDC-123887] | 21.23 | –
CCC[C@@H]([C@@H](CC1CCCCC1)C(=O)N[C@H](C(=O)Nc1nccs1)C(C)(C)SCCOCCOCC)N(O)C=O [TCMDC-137777] | 29.4 | –
O=C(CCn1c2ccccc2c2ccccc21)NN=Cc1ccco1 [TCMDC-125735] | -6.333 | –
Cc1cc(OCCCN2CCCCC2)ccc1NC(=O)COc1ccc(Cl)cc1C(=O)c1cc(Cl)cc(C#N)c1 [TCMDC-134725] | 48.49 | –
O=C(O[C@H]1CN[C@H](C#Cc2cc3c(Nc4ccc(OCc5cccc(F)c5)c(Cl)c4)ncnc3s2)C1)N1CCCC1 [TCMDC-135291] | -17.95 | –
Cc1ccc2[nH]c(-c3ccc(C(=O)NCc4ccc(Cl)c(Cl)c4)cc3)nc2c1C [TCMDC-140450] | 11.51 | –
O=C(NC1CCN(Cc2ccccc2)CC1)c1ccc(-c2nc3cc(Cl)c(Cl)cc3[nH]2)c(F)c1 [TCMDC-140083] | 2.132 | –
CC(C)(C)c1ccc(CNC(=O)c2cc(CNC3CCNC3)ccc2O)cc1 (stereo not drawn) [TCMDC-140761] | 47.42 | –
CN(C)CCNc1nccc(N2CCc3ncnc(Nc4ccc(OCc5cccc(F)c5)c(Cl)c4)c3C2)n1 [TCMDC-135405] | 71.57 | –
COc1ccc(C(=O)CCC(=O)N(Cc2ccc(-c3ccc(CNCCc4ccc(S(C)(=O)=O)cc4)cn3)cc2)C2CCN(Cc3ccccc3)CC2)cc1F [TCMDC-141516] | 12.43 | –
Cc1cccc2nc(-c3cccc(-c4cccc(C(=O)NCCc5cn(C)cn5)c4)c3)[nH]c12 [TCMDC-132494] | -97.59 | –
COC(=O)c1ccc(CC(C)NCC(O)c2cccc(C(F)(F)F)c2)cc1 (stereo not drawn) [TCMDC-131438] | – | 6.787
CN1CCC(N(C)c2nccc(N3CCN(Cc4cncn4Cc4ccccc4)CC3)n2)CC1 [TCMDC-125095] | -8.441 | –
COc1ccc(C2CCN(CCN3CCC(NC(=O)c4ccc(-c5cccc(C(F)(F)F)c5C(F)(F)F)cc4)CC3)CC2)c(OC)c1 [TCMDC-135427] | -31.75 | –
CN1CCC(c2c[nH]c3ccc(NC(=O)Nc4ccc(-c5ccncc5)c(Cl)c4Cl)cc23)CC1 [TCMDC-139179] | -11.47 | –
Cc1cccc2[nH]c(-c3ccc(-c4ccc(CN5CCN(CC6CCCN(C)C6)CC5)cc4)cc3)nc12 (stereo not drawn) [TCMDC-133898] | 93.25 | –
